Bioassay records (PubChem BioAssay)
The list is a sample of the results.
aSyn UTR act: Activators via SNCA 5'UTR binding, MLPCN; hit rate 7.1% among 300,000; activity score, % (tested at 7.5 µM), hits read low; alpha-synuclein 5'UTR reporter, activators screen; in the data active means activity score below about -60%
An asterisk follows results filed as active.

SMILES | aSyn UTR act
Cc1n[nH]c(=S)n1/N=C/c1ccc(OCc2ccc(Cl)cc2)cc1 | -99*
COc1ccc(OC)c(NC(=O)c2cc3sccc3n2C)c1 | -93*
Cc1ccc(NC(=O)CCc2c(C)nn(-c3ccc(N4CCCCC4)nn3)c2C)cc1F | -85*
Cc1cc(NC(=O)c2cnn3cccnc23)no1 | -83*
C/C(=N\OC(=O)c1cccc(C(F)(F)F)c1)c1sc(-c2ccccc2)nc1C | -119*
COc1ccc(-c2nnc(-c3ccccc3)o2)cc1OC | -168*
COc1cccc(/C=N/NC(=O)c2ccoc2C)c1 | -125*
O=C(NCc1ccccc1)c1ccc(-c2ccccc2F)o1 | -155*
Cc1c(C(=O)Nc2ccccn2)sc2nc3n(c(=O)c12)CCC3 | -86*
CCOc1cc(-c2ccccc2)nc(N)n1 | -112*
COc1cc(C(=O)N2CCN(c3cccc(C)c3C)CC2)cc(OC)c1OC | 58
CSc1nsc(N/N=C/c2ccccc2)c1C#N | -150*
O=C(CSc1ncnc2c1cnn2-c1ccccc1)NC1CCCC1 | -64*
CCOC(=O)c1[nH]cnc1N=Nc1c(O)ccc2ccccc12 | 91
O=C(Nc1ccc2c(c1)OCO2)N1CCN(c2ncccn2)CC1 | -111*
COC(=O)c1ccc2nc(NC(=O)C(C)C)sc2c1 | -74*
Cc1cc(C)cc(NC(=O)CSc2nnc(-c3ccccc3C)o2)c1 | -119*
CCOc1ccc(Nc2ccc([N+](=O)[O-])c3nonc23)cc1 | -123*
O=C(O)/C=C\C(=O)Nc1ccccc1C#Cc1ccccc1 | -87*
O=C(NCc1cccs1)Nc1ccc2c(c1)OCO2 | -145*
Cc1nc2c(-c3ccc(Cl)cc3)cnn2c2c1CCC2 | -123*
CCOc1ccc(Nc2oc(-c3ccc(Cl)cc3)nc2C#N)cc1 | -139*
Cc1cc(C)nc(NC(=O)c2cc(-c3ccc(C)s3)nc3ccccc23)c1 | -62*
COc1cc(O)c2c(=O)c(-c3ccc(O[C@@H]4O[C@H](CO)[C@@H](O)[C@H](O)[C@H]4O)cc3)coc2c1 | -155*
COCCn1c(COc2ccc(C)cc2)nc2ccccc21 | -95*
SMILES | aSyn UTR act
O=C(NCCCc1ccccc1)c1cccs1 | -88*
COCC1CCCN(C(=O)c2ccc3nc(Cc4cccc(Cl)c4)oc3c2)C1 (stereo unspecified) | -77*
CN(C)c1ccc(C(=O)/C=C/c2ccccc2)cc1 | -159*
CCc1c(C(=O)NC2CCCc3ccccc32)[nH]c(C)c1C(C)=O (stereo unspecified) | 64
O=C(c1nc2ccccc2s1)N1CCSCC1 | -92*
O=C(Nc1nc2ccc(F)cc2s1)c1cccs1 | -223*
CCc1nnc(NC(=O)c2ccc(NC(=O)C(C)C)cc2)s1 | -101*
COc1ccc(/C=C2\SC(=S)N(Cc3cccnc3)C2=O)cc1C | -127*
O=C(/C=C/c1ccc([N+](=O)[O-])s1)N1CCCC1 | -102*
O=C(Nc1ccc2c(c1)Cc1ccccc1-2)c1cccnc1 | -122*
O=C(CC(Nc1ccc(F)cc1)C(=O)OCC(=O)c1cccs1)c1ccccc1 (stereo unspecified) | -113*
COc1ccc(NC(=O)C#Cc2ccccc2)cc1 | -385*
COC(=O)C(Cc1ccc(OC(=O)c2ccc(C)cc2)cc1)N1Cc2ccccc2C1=O (stereo unspecified) | -67*
NC(N)=N/N=C/c1ccc(OCc2ccccc2)c(OCc2ccccc2)c1 | 106
C/C(=N\Nc1nc2ccccc2[nH]1)c1ccc(C)o1 | -237*
COc1ccc(NC(=O)Nc2ccc(F)cc2F)cc1 | -139*
CN1CCN(c2ccc(NC(=O)N3CCc4ccccc43)cc2)CC1 | 70
C=CCSc1nnc(NC(=O)c2ccc(Cl)nc2)s1 | -77*
NC(=O)c1c(NC(=S)Nc2ccccc2)sc2c1CCCC2 | -67*
C(=C\c1cccc2ccccc12)/c1nnc(-c2cccs2)o1 | -69*
CCOC(=O)c1cnn(-c2ncnc3c2cnn3C)c1N | -94*
CCOC(=O)CCSc1nc(C)c2cc(OC)ccc2n1 | -123*
O=C(Nc1ccc2oc(-c3ccccc3)nc2c1)c1cccnc1 | -161*
Cc1ccc(/C=N/Nc2ncnc3nc[nH]c23)cc1 | -63*
COC(=O)c1c(NC(=O)c2cccnc2)sc(C(=O)N(C)C)c1C | -84*
SMILES | aSyn UTR act
C=CCn1c(SCc2csc(-c3ccc(Cl)cc3)n2)nnc1-c1ccccc1OC | -64*
CCOC(=O)c1cnc2c(ccc3ccccc32)c1N | -126*
CN(c1cnn(-c2ccccc2)c(=O)c1Cl)n1cccc1 | -83*
CCc1nnc(NC(=O)c2ccc3c(c2)C(=O)N(CC(C)C)C3=O)s1 | -88*
CCOCC(=O)Nc1nc2ccc(OC)cc2s1 | -89*
Oc1ccccc1N1CCN(c2ccc3ccccc3n2)CC1 | -138*
Cc1c(C(=O)N(C)c2cccc(Cl)c2)cnn1-c1ccccc1 | -104*
O=c1[nH]c(/C(Cl)=C/c2cccc(F)c2)nc2cc(C(F)(F)F)ccc12 | -162*
O=C(N=Nc1c(O)[nH]c2ccccc12)c1cccs1 | -74*
Nc1cc(N)nc(SCC(=O)N2CCc3ccccc32)n1 | -87*
COc1ccc(C(NC(C)=O)c2ccc3cccnc3c2O)c(OC)c1 (stereo unspecified) | 83
COc1ccc(C(=O)C[n+]2ccccc2/C=N/O)cc1 | -82*
N#Cc1cnc2nc(SCc3ccccc3)nn2c1 | -149*
COC(=O)c1cccc(CSc2nnc(C)s2)c1 | -82*
COc1ccc2c(c1)CCc1c(C(=O)NCc3ccco3)noc1-2 | -120*
O=C(Nc1nnc(C2CCCCC2)s1)c1ccco1 | -178*
c1ccc(CCNc2nc3ccccc3s2)cc1 | -81*
COc1ccc(-c2nnc(N(C)C(=O)c3ccno3)s2)cc1 | -138*
O=C(Cn1sc2ccccc2c1=O)NC12CC3CC(CC(C3)C1)C2 | -92*
c1ccc(-c2csc(Nc3cccnc3)n2)cc1 | -164*
Cc1ccc(C)c(OCc2cc(C(=O)N3CCN(c4ccccc4)CC3)no2)c1 | -115*
CC1(C)Cc2nc3sc4c(=O)n(CC(=O)NCc5ccco5)cnc4c3cc2CO1 | -100*
CC(=O)Nc1nc(C)c(-c2nc3ccc([N+](=O)[O-])cc3[nH]2)s1 | -81*
Cc1ccc(O)c(C=Nc2cc(C)ccc2O)c1 | -92*
Cc1ccc(Nc2nc3c(c(=O)[nH]2)CCCC3)cc1 | -143*
SMILES | aSyn UTR act
CC(=O)Nc1ccccc1/C=C/c1ccc2c(C)ccc(O)c2n1 | -64*
CC(=O)CSc1ccc(-c2nc3cc(C)c(C)cc3[nH]2)cn1 | 121
COc1c(C(=O)NNC(=O)c2ccccc2Cl)csc1Br | -85*
CS(=O)(=O)c1nc(-c2cccs2)cc(C(F)(F)F)n1 | -90*
COCCSc1nnc(NC(=O)C2CCCCC2)s1 | -63*
CNc1nc(-c2ccc3c(c2)CCN3C(=O)c2ccccc2C)cs1 | -88*
O=c1[nH]c2cc3c(cc2cc1CN(Cc1nnnn1C1CCCC1)C1CCCC1)OCCO3 | -79*
O=C(Nc1ccc2nccnc2c1)Nc1ccccc1Cl | -90*
Cc1occc1C(=O)NNC(=S)Nc1ccccc1C(F)(F)F | -86*
Cc1ccc(C)c(NC(=O)/C(C#N)=C/c2cn(CC(=O)NCc3ccco3)c3ccccc23)c1 | 58
CCN1/C(=C/c2ccc3cc(C)ccc3[n+]2CC)Sc2ccccc21 | 100
O/N=C(/CCc1ccccc1)c1ccc2c(c1)OCCO2 | -120*
